Drawing on the antibiotic and cytotoxicity screens of Wong et al. (2023), this text covers cytotoxicity call for 67 molecules.

The structures appear in SMILES notation. The campaign covered roughly 39,000 compounds. About 3,300 (8.5%) were called active. The entries come from a sample that favours actives as a whole.

The subject of this experiment is HepG2. The experiment is described as follows: cytotoxicity call (relative viability < 0.9). Conditions: 10 µM.
With `Cc1noc(C)c1NC(=O)Nc1ccc2c(c1)C(=O)N([C@H](C)CO)C[C@@H](C)[C@@H](CN(C)C(=O)Nc1ccccc1)OCCCC[C@@H](C)O2`, the cytotoxicity call is “inactive”.
Next, `C[C@@H]1CN([C@@H](C)CO)C(=O)c2cccc(NC(=O)Nc3ccccc3)c2O[C@@H]1CN(C)Cc1ccc(C(F)(F)F)cc1`: “inactive”.
With `CC(C)(C)[C@H]1CCc2c(sc3nc(-c4ccccc4)cn23)C1` the entry was “inactive”.
With `Cc1ccc(S(=O)(=O)Nc2ccc3c(c2)C(=O)N([C@@H](C)CO)C[C@H](C)[C@H](CN(C)Cc2ccc(-c4ccccc4)cc2)O3)cc1` the entry was “inactive”; with `CNC(=O)C[C@H]1CC[C@@H]2[C@H](COC[C@H](O)CN2C(=O)Nc2ccc3c(c2)OCO3)O1`, “inactive”; with `COc1ccc2c3c(n(c2c1)C)[C@H](CO)N(C[C@]13CN(C1)C(=O)Nc1cccc(c1)F)C(=O)CN1CCOCC1`, “inactive”.
For `C[C@H](NC(=O)N(C)C[C@@H]1OCc2ccccc2-c2ccccc2C(=O)N([C@H](C)CO)C[C@@H]1C)c1ccccc1`, the cytotoxicity call is “inactive”.
Consider `COc1ccc(NC(=O)Nc2cccc3c2O[C@@H](CN(C)Cc2ccc(Cl)c(Cl)c2)[C@H](C)CN([C@@H](C)CO)C3=O)cc1`, for which the cytotoxicity call was “inactive”.
Next, `C[C@H]1CCCCO[C@H](CN(C)C(=O)Nc2ccccc2)[C@@H](C)CN([C@@H](C)CO)C(=O)c2cc(NC(=O)C3CCCCC3)ccc2O1`: “inactive”; `C[C@H](CO)N1C[C@H](C)[C@H](CN(C)S(C)(=O)=O)Oc2ccc(NC(=O)CCCCCC(=O)Nc3ccccc3N)cc2CC1=O`: “inactive”; `C[C@@H]1CCCCO[C@@H](CN(C)Cc2ccc(C(F)(F)F)cc2)[C@@H](C)CN([C@@H](C)CO)C(=O)c2cc(NC(=O)Nc3ccccc3)ccc2O1`: “inactive”.
Next, `Nc1nc(F)nc2c1ncn2[C@@H]1O[C@H](COP(=O)(O)O)[C@@H](O)[C@@H]1O`: “inactive”; `C[C@@H]1CN([C@@H](C)CO)C(=O)CCCn2nncc2CO[C@@H]1CN(C)S(=O)(=O)c1ccc2c(c1)OCCCO2`: “inactive”.
For `Cc1ccc(S(=O)(=O)Nc2ccc3c(c2)C(=O)N([C@H](C)CO)C[C@@H](C)[C@H](CN(C)C(=O)NC(C)C)O3)cc1`, the cytotoxicity call was “inactive”.
Regarding `C[C@@H]1CN([C@H](C)CO)S(=O)(=O)c2ccc(C#CC(C)(C)O)cc2O[C@@H]1CN(C)Cc1ccc(F)cc1`, the cytotoxicity call was “inactive”.
With `C[C@@H]1CN([C@H](C)CO)C(=O)c2cc(NC(=O)Nc3cccc4ccccc34)ccc2O[C@@H]1CN(C)Cc1ccc(C(=O)O)cc1` the entry was “inactive”; with `Cc1ccc(S(=O)(=O)Nc2ccc3c(c2)C(=O)N([C@@H](C)CO)C[C@H](C)[C@H](CN(C)C(=O)NC2CCCCC2)OCCCC[C@@H](C)O3)cc1`, “inactive”.
Take `CN(C)CC(=O)N1[C@@H](CO)[C@H](c2ccc(C3=CCCC3)cc2)C12CN(S(=O)(=O)Cc1ccccc1)C2`: the cytotoxicity call was “inactive”.
With `C[C@@H]1CN([C@@H](C)CO)C(=O)c2cc(NC(=O)Nc3cccc4ccccc34)ccc2O[C@H]1CN(C)Cc1ccc(C(F)(F)F)cc1` the entry was “active”.
With `Nc1ncnc2c1c(I)cn2[C@@H]1O[C@H](CO)[C@@H](O)[C@H]1O` the entry was “active”; with `CC(C)N(CCCNC(=O)Nc1ccc(C(C)(C)C)cc1)C[C@H]1O[C@@H](n2cnc3c(N)ncnc32)[C@@H](O)[C@H]1O`, “inactive”.
With `CC[C@H](C#CCN1CCOCC1)OC(C)=O` the entry was “inactive”; with `C[C@H](CO)N1C[C@H](C)[C@@H](CN(C)S(=O)(=O)c2ccc(Cl)cc2)OCCCC[C@H](C)Oc2ccc(NC(=O)NC3CCCCC3)cc2C1=O`, “active”; with `C[C@H]1CCCCO[C@H](CN(C)C(=O)NC2CCCCC2)[C@@H](C)CN([C@@H](C)CO)C(=O)c2cc(NC(=O)Nc3ccc(C(F)(F)F)cc3)ccc2O1`, “active”.
As for `CO[C@H]1CN(C)C(=O)c2ccc(NS(C)(=O)=O)cc2OC[C@@H](C)N(C(=O)CN(C)C)C[C@H]1C`, the cytotoxicity call was “inactive”.
Next, `C[C@H]1CCCCO[C@@H](CN(C)CC2CCCCC2)[C@@H](C)CN([C@@H](C)CO)C(=O)c2cc(NC(=O)c3ccccc3)ccc2O1`: “inactive”.
Next, `C[C@H](CO)N1C[C@H](C)[C@H](CN(C)Cc2ccc(-c3ccccc3)cc2)Oc2ccc(NC(=O)Nc3cccc4ccccc34)cc2C1=O`: “active”; `Cn1cncc1[C@@](N)(c1ccc(Cl)cc1)c1ccc2c(c1)c(-c1cccc(Cl)c1)cc(=O)n2C`: “active”.
Consider `C[C@@H]1CCCCO[C@H](CN(C)C(=O)Nc2ccc(C(F)(F)F)cc2)[C@H](C)CN([C@@H](C)CO)C(=O)c2cc(NS(=O)(=O)c3ccc(F)cc3)ccc2O1`, for which the cytotoxicity call was “active”.
In the case of `CC(C)(C)OC(=O)CC[C@]12N=C(c3ccc(OCCCO)cc3)O[C@H]1c1ccccc1CN(C(=O)c1ccccc1)C2=O`, the cytotoxicity call is “inactive”.
For `C[C@@H]1CCCCO[C@H](CN(C)Cc2ccccc2)[C@H](C)CN([C@@H](C)CO)C(=O)c2cc(NC(=O)Nc3ccc(F)cc3)ccc2O1`, the cytotoxicity call is “active”.
On to `N[C@@H](Cc1ccc(Cl)cc1)C(=O)O`, for which the cytotoxicity call was “inactive”.
As to `COc1ccc(S(=O)(=O)Nc2ccc3c(c2)C(=O)N([C@H](C)CO)C[C@H](C)[C@H](CN(C)Cc2ccc4c(c2)OCO4)OCCCC[C@H](C)O3)cc1`, the cytotoxicity call was “active”.
Next, `C[C@@H]1CCCCO[C@H](CN(C)C(=O)C2CCCCC2)[C@@H](C)CN([C@@H](C)CO)C(=O)c2cc(NS(=O)(=O)c3ccc(F)cc3)ccc2O1`: “inactive”; `O=S(=O)([O-])c1cc(I)c(O)c2ncccc12.[Na+]`: “active”; `C[C@H](CO)N1C[C@H](C)[C@H](CN(C)C(=O)Nc2cccc3ccccc23)Oc2ccc(NC(=O)C3CCCCC3)cc2CC1=O`: “active”.
With `CO[C@@H]1CN(C)C(=O)c2ccc(NC(=O)Nc3ccccc3F)cc2OC[C@@H](C)N(C(=O)Nc2ccccc2F)C[C@H]1C` the entry was “inactive”.
Next, `CNC(=NC#N)NCCSCc1nc[nH]c1C`: “inactive”.
Regarding `COc1ccc(NC(=O)N(C)C[C@H]2OCCCC[C@H](C)Oc3ccc(NC(=O)C4CCCCC4)cc3C(=O)N([C@H](C)CO)C[C@@H]2C)cc1`, the cytotoxicity call is “inactive”.
With `C[C@H]1CN([C@@H](C)CO)C(=O)Cc2cc(NC(=O)Nc3ccc4c(c3)OCO4)ccc2O[C@@H]1CN(C)Cc1ccc(C(=O)Nc2ccccc2N)cc1` the entry was “inactive”; with `Cc1noc(C)c1S(=O)(=O)Nc1ccc2c(c1)C(=O)N([C@@H](C)CO)C[C@@H](C)[C@@H](CN(C)C(=O)Nc1ccccc1)OCCCC[C@@H](C)O2`, “inactive”.
As for `C[C@@H]1CN([C@H](C)CO)C(=O)c2cccc(NC(=O)C3CCOCC3)c2O[C@H]1CN(C)Cc1ccc(C(=O)O)cc1`, the cytotoxicity call is “inactive”.
In the case of `COc1ccc(NC(=O)N(C)C[C@@H]2Oc3ncc(C#CCN(C)C)cc3C(=O)N([C@@H](C)CO)C[C@@H]2C)cc1`, the cytotoxicity call was “inactive”.
Next, `Cc1noc(C)c1S(=O)(=O)Nc1ccc2c(c1)C(=O)N([C@@H](C)CO)C[C@H](C)[C@H](CN(C)C(=O)Nc1ccc(C(F)(F)F)cc1)OCCCC[C@H](C)O2`: “inactive”; `COc1ccc([Si](C)(C)[C@@H]2[C@@H](CC(=O)N3Cc4ccccc4C[C@H]3CO)O[C@]3(C(=O)N(C)c4c(Br)cc(C)cc43)[C@H]2C)cc1`: “inactive”; `CN1CCN(C(=O)C[C@H]2CC[C@@H](NC(=O)c3ccc4c(c3)OCO4)[C@H](CO)O2)CC1`: “inactive”.
With `COc1cc(CO)cc(I)c1O[C@H]1C=C(C(=O)NCCO)C[C@@H](NC2CCCCCC2)[C@@H]1O` the entry was “active”.
Next, `C[C@@H]1CN([C@H](C)CO)S(=O)(=O)c2ccc(C#CCC3CCCC3)cc2O[C@@H]1CN(C)C(=O)CN(C)C`: “inactive”; `Cc1noc(C)c1NC(=O)Nc1ccc2c(c1)CC(=O)N([C@H](C)CO)C[C@@H](C)[C@H](CN(C)Cc1ccc(-c3ccccc3)cc1)O2`: “inactive”.
Regarding `CC(C)(C)S(=O)N1Cc2cc(C(=O)NCc3ccc4c(c3)OCO4)nc(-c3cccc(C#CCC4CCCC4)c3)c2[C@@H]1CCO` (stereo partly specified), the cytotoxicity call is “inactive”.
Next, `C[C@@H]1CN([C@H](C)CO)C(=O)c2cc(NC(=O)CCC(F)(F)F)ccc2O[C@@H](C)CCCCO[C@@H]1CN(C)C(=O)CCC(F)(F)F`: “inactive”; `C[C@@H]1CN([C@H](C)CO)C(=O)Cc2cc(NC(=O)C3CCCCC3)ccc2O[C@H]1CN(C)Cc1ccc(-c2ccccc2)cc1`: “inactive”.
Next, `CNC[C@@H]1Oc2ccc(NC(=O)CCN3CCOCC3)cc2CC(=O)N([C@@H](C)CO)C[C@H]1C`: “inactive”.
As to `COC(=O)CSc1cc(C)nc(N)n1`, the cytotoxicity call was “inactive”.
On to `CCS(=O)(=O)N1C[C@]2(CN(Cc3cccc(c3)Cl)[C@@H](CO)c3c2c2ccc(cc2n3C)OC)C1`, for which the cytotoxicity call was “inactive”.
Next, `O=C(C[C@H]1C[C@H]2c3cc(NC(=O)Nc4ccc(C(F)(F)F)cc4)ccc3O[C@H]2[C@@H](CO)O1)NCc1cc(F)ccc1F`: “inactive”.
Next, `COc1ccc(-c2cnc3c(c2)C(=O)N([C@@H](C)CO)C[C@H](C)[C@@H](CN(C)C(=O)C2CCOCC2)O3)cc1`: “inactive”.
Next, `COc1ccc([Si](C)(C)[C@@H]2[C@@H](CC(=O)N(CCO)Cc3ccccc3)O[C@]3(C(=O)N(Cc4cccc(N5CCOC5=O)c4)c4ccccc43)[C@H]2C)cc1`: “inactive”; `C[C@@H]1CN([C@@H](C)CO)C(=O)CCCn2nncc2CO[C@H]1CN(C)C(=O)Nc1ccc(C(F)(F)F)cc1`: “inactive”; `C[C@@H]1CN([C@H](C)CO)C(=O)c2cc(NC(=O)NC3CCCCC3)ccc2O[C@H]1CN(C)Cc1ccc(Cl)c(Cl)c1`: “inactive”.
Turning to `C[C@@H]1CN([C@H](C)CO)C(=O)Cc2cc(NS(=O)(=O)c3cccs3)ccc2O[C@@H]1CN(C)S(=O)(=O)c1cccs1`, the cytotoxicity call was “inactive”.
With `C[C@@H]1CN([C@H](C)CO)S(=O)(=O)c2ccc(C#CCN(C)C)cc2O[C@@H]1CN(C)S(=O)(=O)c1cccc(F)c1` the entry was “inactive”; with `COc1ccccc1C#Cc1cnc2c(c1)C(=O)N([C@@H](C)CO)C[C@@H](C)[C@@H](CN(C)C(=O)CC1CC1)O2`, “inactive”; with `COc1ccc(CN(C)C[C@@H]2OCCCC[C@@H](C)Oc3ccc(NS(=O)(=O)c4ccc(C)cc4)cc3C(=O)N([C@H](C)CO)C[C@@H]2C)cc1`, “inactive”.
As for `C[C@@H]1CN([C@@H](C)CO)C(=O)c2cccc(NC(=O)Nc3ccc4c(c3)OCO4)c2O[C@H]1CN(C)Cc1ccc(C(F)(F)F)cc1`, the cytotoxicity call was “active”.
Next, `C[C@@H]1CCCCO[C@H](CN(C)Cc2ccc3c(c2)OCO3)[C@H](C)CN([C@@H](C)CO)C(=O)c2cc(NC(=O)Cc3ccccc3)ccc2O1`: “inactive”; `Cc1ccc(OCCn2c(CC(C)(C)C)nc3ccccc32)cc1`: “inactive”.
